Data: PubChem BioAssay (NCI)
Compounds without any hit were thinned out: in the full panel of roughly 79,000, 15% have a hit. A number with no mark means an inactive call. Activity calls are given as the source filed them. Rule as the data show it: active = growth inhibition above about 70%; inactive = the rest.

Experiments:
[1] = NCI Yeast Anticancer Drug Screen. Data for the rad50 strain (AID 155);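 also: 0% = growth of vehicle-only cultures of the same strain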; conditions: S. cerevisiae rad50 strain growth inhibition; at 50.0 µM; hits give high values
In short: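 Relative growth inhibition (compound vs vehicle) was measured in yeast with a defined repair-gene alteration.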

[2] = NCI Yeast Anticancer Drug Screen. Data for the mec2-1 strain (AID 157); conditions: S. cerevisiae mec2-1 strain, at 50.0 µM, hits give high values
In short: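 Growth inhibition is read against vehicle-treated controls after compound exposure of the mec2-1 yeast strain, which is defective in DNA damage repair or cell cycle control.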

[3] = NCI Yeast Anticancer Drug Screen. Data for the sgs1 mgt1 strain (AID 161);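 also: 0% = growth of cultures given vehicle only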; conditions: S. cerevisiae sgs1 mgt1 strain, at 50.0 µM, hits give high values
In short: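 Compounds are added to genetically altered yeast, and growth is compared with cultures given vehicle alone to give percent inhibition.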

[4] = NCI Yeast Anticancer Drug Screen. Data for the cln2 rad14 strain (AID 165);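 also: 0% = growth equal to vehicle treated cultures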; conditions: S. cerevisiae cln2 rad14 strain, at 50.0 µM, hits give high values
In short: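 Growth inhibition, relative to vehicle-treated controls, is the read-out. The test organism is a yeast strain with defined genetic alterations, cln2 rad14.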

[5] = NCI Yeast Anticancer Drug Screen. Data for the bub3 strain (AID 167); conditions: S. cerevisiae bub3 mutant strain, at 50.0 µM, hits give high values
In short: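 Screening used yeast with an engineered genetic alteration affecting cell cycle control. Compound-exposed cultures were compared with vehicle cultures, and reduced growth was taken as inhibition.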

[6] = NCI Yeast Anticancer Drug Screen. Data for the mlh1 rad18 strain (AID 175); conditions: S. cerevisiae mlh1 rad18 strain growth inhibition; at 50.0 µM; hits give high values
In short: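 Cells of a genetically altered yeast strain, deficient in DNA damage repair, were treated with compound. Their growth was then compared with that of vehicle-treated cultures to give inhibition.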

SMILES | growth inhibition [1] [%] | growth inhibition [2] [%] | growth inhibition [3] [%] | growth inhibition [4] [%] | growth inhibition [5] [%] | growth inhibition [6]
CN1CCN(CCCNN)CC1 | 2.05 | -17.1 | -17.6 | 3.55 | -70.6 | -30.1%
O=S(=O)(NCCBr)c1ccccc1 | -1.5 | 2.45 | -8.9 | 11.6 | -2 | 2.05%
CC(=O)Oc1ccc(OC(C)=O)c([N+](=O)[O-])c1 | 24.1 | 17.2 | -1.65 | -9.75 | 1 | 29.2%
NC(=S)N=Nc1c(O)[nH]c2ccccc12 | 12.8 | -9.8 | -5.9 | 4.85 | 9.95 | 6.55%
O=Cc1ccc2ccccc2c1 | 33.5 | -12 | -7.45 | -57.5 | 16.8 | 30.8%
O=C1OC(=O)C(=C(c2ccccc2)c2ccccc2)C1=C(c1ccccc1)c1ccccc1 | 51.8 | 64.1 | 48.4 | 43.5 | 53.1 | 76.8% (active)
N#Cc1ccc(/C=C2\Cc3ccccc3C2=O)cc1 | -30.6 | -29.7 | -35 | 9.5 | -18.8 | 3.5%
O=C(Cl)c1cccc2c([N+](=O)[O-])cccc12 | -4.45 | 2.95 | -2.35 | -44 | -1.4 | 11.8%
Clc1cccc2nsnc12 | 12.9 | -12.1 | -3.15 | -49 | 5.15 | 6.1%
CCOC(=O)c1cnc(C)nc1Nc1ccccc1 | 5.75 | 11.4 | -0.8 | -21.4 | 0.9 | -23.7%
O=C(NNC1=NCCN1)c1ccco1 | -7.5 | -21.1 | -9.8 | -32.4 | -2.3 | -2.25%
CN1C(=O)OC2C3NC(=O)OC3C(O)C(O)C21 (stereo not drawn) | -7.85 | -12.3 | -6.3 | -1.15 | -6.15 | -8.95%
CCC(C(=O)O)C1=CCCCC1 (stereo not drawn) | 15.7 | -13.6 | 16.2 | 16.1 | -14.2 | 4.45%
CCCc1c(N)nc(N)nc1N | 3.4 | 2.05 | -5.7 | -48.6 | 7.4 | -7.65%
COc1ccc(-n2c(C)c(COC(C)=O)c(COC(C)=O)c2C)cc1 | -5.4 | -18.2 | -0.55 | -2.8 | -7.55 | -55.2%
c1ccc(-c2ccccc2NC2=NCCO2)cc1 | 6.55 | -2.8 | 2.2 | -25.1 | 11.4 | 5.7%
O=c1[nH]cnc2nn(C3OC(CO)C(O)C3O)nc12 (stereo not drawn) | 10.7 | 11.5 | 1.5 | 11.2 | -7.2 | 23.6%
NNC(=O)C(O)C(O)C(=O)NN (stereo not drawn) | 8.5 | -6.8 | -20.2 | 46.6 | -8.05 | -8.1%
Cc1c(Cl)c2ccccc2n1S(=O)(=O)c1ccccc1 | 38.1 | -3.55 | 31.2 | 22.1 | 10.5 | 21.9%

SMILES | growth inhibition [1] [%] | growth inhibition [2] [%] | growth inhibition [3] [%] | growth inhibition [4] [%] | growth inhibition [5] [%] | growth inhibition [6]
CC(C)[C@@H]1C=C(c2ccccc2)c2ccccc2C1C(C#N)(C#N)C(C)C (stereo partly drawn) | -30.2 | -33.5 | -10.3 | -8.4 | -12.9 | -14.1%
Cc1c2cc3c(c1O)C(=O)CC(O3)c1ccc(O)c(c1)-c1cccc(c1O)C(=O)OCC1OC(O2)C(O)C(O)C1O (stereo not drawn) | 51.2 | 54.4 | 32 | 34.5 | 39.6 | 30.1%
CC(=O)Nc1ccn(C2OC(COC(C)=O)C(OC(C)=O)C(OC(C)=O)C2OC(C)=O)c(=O)n1 (stereo not drawn) | 0.3 | -14.3 | 2.45 | -12.1 | -4.3 | 5.55%
O=C1CCSc2nc(-c3ccc4c(c3)OCO4)nn21 | 7.2 | -8.5 | -13.3 | 15.2 | 4.6 | 9.2%
CCN(CC)Cc1cc(N=Nc2cccc3ccccc23)c2ccccc2c1O | 31.6 | 11.4 | 30.1 | 24.9 | -3.15 | 35.7%
COC1/C=C/OC2(C)Oc3c(C)c(O)c4c(O)c(c5c(nc(-c6ccco6)n5-c5ccccc5)c4c3C2=O)NC(=O)/C(C)=C\C=C\C(C)C(O)C(C)C(O)C(C)C(OC(C)=O)C1C (stereo not drawn) | -6.2 | -13.8 | -19.8 | 14.2 | -18.8 | -22.7%
Cc1nn(C(=O)c2cccnc2)c(-c2ccccc2)c1N=Nc1ccc(S(=O)(=O)Nc2ncccn2)cc1 | 23.7 | 18.4 | 31.4 | 33 | 0.7 | 42.5%
COc1ccc(OC(C)C(=O)O)c2c1CCCC2=O (stereo not drawn) | 21.6 | 6.3 | -17.1 | 25.6 | 5.15 | 22.7%
CCn1c(O)c(C=Nc2ccccc2)s/c1=N/Nc1nc(C)c(C(C)=O)s1 | 24.6 | 5.25 | 17.2 | 16.1 | 42.9 | 21.2%
COC(=O)C(C(=O)C(=O)Nc1nc2ccc([N+](=O)[O-])cc2s1)c1nc2ccc(Cl)cc2[nH]c1=O (stereo not drawn) | 10.3 | 17.5 | 21.4 | 26.8 | 15 | -3.1%
Cc1ccc(Cl)cc1NC(=O)C(C)Oc1ccccc1 (stereo not drawn) | 4.45 | -1.85 | -2 | -4.75 | 30.1 | 13.9%
OC1COC2CC(Nc3ccccn3)OC12 (stereo not drawn) | -36.8 | -41.2 | -15.8 | 0 | -10.2 | -13.6%
CCCCC1(CN(C)C)C(=O)N(C)C(=O)N(C2CCCCC2)C1=O (stereo not drawn) | 9.15 | 10.2 | 1.4 | 21.9 | -4.2 | 9.6%
COc1cc(C(Nc2ccccn2)c2cc3c(cc2O)OCO3)cc(OC)c1O (stereo not drawn) | 28.2 | 46.5 | 39.3 | 30.9 | 15.7 | 24.2%
O=C(O)COc1ccc(C(=O)O)cc1 | 5.6 | -19.9 | 3.7 | -53.7 | -23.4 | -6.15%
O=C(O)C(CCC1CCC=CCC1)C(=O)O | -13.8 | -6.7 | -9.25 | -2.45 | 5.6 | -7.05%
S=c1sc2ccccc2n1CN1CCCC1 | 6.1 | 0.05 | 29.9 | 11.9 | 8.3 | -6.65%
COc1ccc(C2=Nn3c(nc4sc(C)c(C)c4c3=O)SC2)cc1 | 2.45 | -8.15 | -3.7 | 19.1 | 2.95 | -14.3%
CCOC(=O)Nc1ccc(C(=O)OCC)cc1 | 29.8 | -15.1 | 7.85 | 8.1 | -16.3 | 13.7%
